An excerpt weighted towards active compounds, which were near 1.7% of everything screened.
MOR-DOR inv ag-1: inverse agonists of human mu-delta opioid receptor heterodimerization; P35372+P41143; cell-based MOR-DOR heterodimer luminescence, inverse agonism; inhibition, % at 9.3 µM; 340,000 compounds, 0.21% hits; in the data active means inhibition above about 22%, passing the limit was not always enough;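 further: 0% = cells with DMSO and 100% = wells without cells with DMSO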
MOR-DOR ag: OPRM1-OPRD1 heterodimerization agonism; P35372+P41143; cells, luminescence; activation, % at 9.3 µM; 340,000 compounds, 0.3% hits; AID 504326; in the data active means activation above about 18%;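 further: 0% = vehicle-treated cells and 100% = reference agonist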
HTR5A ag ctr: HTR5A agonism, opioid heterodimer counter-screen; activation, % at 9.3 µM; 340,000 compounds, 0.61% hits; P47898; HTR5A agonist assay, luminescence, cell-based; in the data active means activation mostly above about 9.5%, no sharp cut-off; inactive means mostly below about 7.6%;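 further: 0% = cells with vehicle only and 100% = reference agonist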
HTR5A inv ctr: HTR5A inverse agonism, opioid heterodimer counter-screen; P47898; HTR5A cell line, luminescence; inhibition, % at 9.3 µM; 340,000 compounds, 0.083% hits; AID 504634; in the data active means inhibition mostly above about 23%, no sharp cut-off; inactive means mostly below about 18%;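 further: 0% = cells with DMSO and 100% = no-cell wells with DMSO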
beta cell repl: MIN6 beta-cell proliferation induction. 330,000 compounds, 0.29% hits. proliferation, % at 10 µM. MIN6 cells proliferation, ATPlite luminescence, 48 h; cells starved in 0.2% serum; 100% = growth in 10% serum;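 active means compounds whose signal lies at least 3.5 SD above the mean of all wells on their plate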;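 further: 0% = DMSO-treated cells in low-serum medium and 100% = 10% serum control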
V-ATPase pH: yeast V-ATPase proton transport regulation by pHLuorin; S. cerevisiae, pHLuorin cytosolic pH fluorescence; AID 504577; 350,000 compounds, 0.37% hits; response, % at 10 µM; in the data active means response mostly above about 7.3%, no sharp cut-off; inactive means mostly below about 5.4%; further: actives read high
MOR-DOR inv ag-2: inverse agonist of OPRM1-OPRD1 heterodimerization in HTR5A counter-screen; inhibition, % at 9.3 µM; shares compounds with HTR5A inv ctr; U2OS counter-screen cells, complementation luminescence; 190 tested, under 10 active;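 further: 0% = cells with DMSO and 100% = wells without cells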
HTR5A inv confrm: confirmation of human HTR5A inverse agonists. HTR5A-expressing cells, inverse agonism, luminescence. 190 tested, under 10 active. inhibition, % at 9.3 µM. shares compounds with HTR5A inv ctr;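 further: 0% = cells with DMSO and 100% = no cells with DMSO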
* marks the source's active call; other numbers are inactive results. Unless noted, how the calls were made is not given here.

For COc1ccc(Br)cc1/C=N/NC(=O)c1cc(Br)ccc1O the results were beta cell repl -4.8.
CC(C)NC(=O)c1cnc(N2CCN(c3ccccn3)CC2)c2ccccc12 was read as MOR-DOR inv ag-1 0.3, MOR-DOR ag -0.1, HTR5A ag ctr 4.4, HTR5A inv ctr 44.2*, beta cell repl -1.5, V-ATPase pH -6.2, MOR-DOR inv ag-2 -18.3 and HTR5A inv confrm 5.0.
For CCCCNC(=O)Cn1cnc2sc(C)c(S(=O)(=O)N3CCN(c4ccccc4OC)CC3)c2c1=O the results were MOR-DOR inv ag-1 -14.9, MOR-DOR ag 1.9, HTR5A ag ctr 3.9, HTR5A inv ctr -11.6, beta cell repl -0.5 and V-ATPase pH 0.1.
For CCSc1nc(C)cc(Oc2ccc(=O)n(C)n2)n1 the results were MOR-DOR inv ag-1 3.1, MOR-DOR ag -0.6, HTR5A ag ctr -1.6, HTR5A inv ctr 89.3*, beta cell repl -0.7, V-ATPase pH -4.8, MOR-DOR inv ag-2 -191.9 and HTR5A inv confrm -13.1.
For O=[N+]([O-])c1ccc2nc(NN=Cc3ccc(O)cc3)sc2c1 the results were MOR-DOR inv ag-1 11.3, MOR-DOR ag -2.2, HTR5A ag ctr -7.3, HTR5A inv ctr 29.8*, V-ATPase pH -1.0, MOR-DOR inv ag-2 -24.8 and HTR5A inv confrm -0.1.
`CC(C)C[C@H]1C(=O)N2CCC[C@H]2[C@]2(O)O[C@](NC(=O)C3C=C4c5cccc6[nH]c(Br)c(c56)C[C@H]4N(C)C3)(C(C)C)C(=O)N12` (stereo partly drawn) gave MOR-DOR inv ag-1 -23.9, MOR-DOR ag 4.4, HTR5A ag ctr 8.3, HTR5A inv ctr -29.5, beta cell repl -8.0 and V-ATPase pH -1.1.
N/C(=N\OC(=O)CCN1C(=O)c2ccccc2C1=O)c1ccccn1 was read as MOR-DOR inv ag-1 3.2, MOR-DOR ag -0.7, HTR5A ag ctr 2.3, HTR5A inv ctr 47.1*, beta cell repl -2.9, V-ATPase pH 3.1, MOR-DOR inv ag-2 inactive and HTR5A inv confrm -14.1.
Screening CN1CCN(CC(=O)Nc2c(C(=O)c3ccccc3)oc3ccccc23)CC1 returned MOR-DOR inv ag-1 3.0, MOR-DOR ag -0.5, HTR5A ag ctr -3.8, HTR5A inv ctr 9.2, beta cell repl -3.8 and V-ATPase pH -0.8.
COc1ccc(Oc2ccc(C(F)(F)F)cc2NC(=O)c2ccc(OC)cc2)cc1 was read as MOR-DOR inv ag-1 -17.1, MOR-DOR ag 3.4, HTR5A ag ctr -2.0, HTR5A inv ctr -25.4, beta cell repl -4.3 and V-ATPase pH -9.3.
N#CCCN=C(NS(=O)(=O)c1ccccc1)c1ccccc1 was read as MOR-DOR inv ag-1 1.5, MOR-DOR ag -0.2, HTR5A ag ctr -7.7, HTR5A inv ctr 21.9*, beta cell repl 3.2, V-ATPase pH -0.3, MOR-DOR inv ag-2 -13.3 and HTR5A inv confrm -18.3.
`COc1ccccc1CNC(=O)C(=O)NCC1CCCN1S(=O)(=O)c1cc(C)ccc1C` (stereo not drawn) gave V-ATPase pH 1.1.
Screening COc1ccc(/C=C(/NC(=O)c2cccs2)C(=O)NCc2ccco2)cc1OC returned MOR-DOR inv ag-1 7.8, MOR-DOR ag -1.4, HTR5A ag ctr 13.8, HTR5A inv ctr 43.5*, beta cell repl -2.2, V-ATPase pH 1.7, MOR-DOR inv ag-2 -36.5 and HTR5A inv confrm -7.6.
`CSc1ccc(NC(=O)NCc2ccccc2)cc1` gave MOR-DOR inv ag-1 9.7, MOR-DOR ag -1.8, HTR5A ag ctr -0.6, HTR5A inv ctr 31.3*, beta cell repl 0.2, V-ATPase pH -1.2, MOR-DOR inv ag-2 -22.0 and HTR5A inv confrm 6.9.
For Cn1ccnc1SCC(=O)Nc1cccc(C(F)(F)F)c1 the results were MOR-DOR inv ag-1 4.5, MOR-DOR ag -0.8, HTR5A ag ctr 0.5, HTR5A inv ctr 2.8, beta cell repl 3.8 and V-ATPase pH 2.8.
`CC1=NN(c2ccccc2)C(=O)/C1=C\C=C\c1ccccc1` gave beta cell repl -6.1 and V-ATPase pH 1.1.

Screens (PubChem)
